The supplement of paper PMC6555819

Columns and labels:
Assay in all cases: PBM binding z-score (relative to random genomic background probes); higher = stronger binding; sequences stand for … in GC…GCGATTGACAGCGTAGAATGAAGG
[1] = system: RARb homodimer (NR concentration 270 nM)
Summary of the method: (§1)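 Probes were double-stranded and carried 34-nt variable regions with direct-repeat seeds, single-nucleotide variants, half-site ablations and random human genomic background sequences, printed on custom Agilent 4×180K protein-binding microarrays. Arrays were incubated 1 h with ligand-free nuclear receptor dimers in PBS pH 7.4, 2% milk, 0.02% Triton X-100, 1 mM DTT, 0.2 mg/mL BSA and 0.4 mg/ml salmon testes DNA. Antibodies against each partner (one per run) detected binding, and scanned fluorescence was regression-normalized. Binding z-scores use the random background probes as reference.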

[2] = system: RARg:RXRa (NR concentration 270 nM, RXRa partner concentration 90 nM)
Summary of the method: as §1

[3] = system: RARg homodimer (NR concentration 270 nM)
Summary of the method: as §1

[4] = system: RXRa DBDmut IVT, anti-RXR (DBD mutation: RXRa K156A/R161A, NR concentration 90 nM)
Summary of the method: as §1

[5] = system: RXRa homodimer (NR concentration 180 nM)
Summary of the method: as §1

[6] = system: THRa:RXRa (NR concentration 90 nM, RXRa partner concentration 90 nM)
Summary of the method: as §1

[7] = system: THRa homodimer (NR concentration 90 nM)
Summary of the method: as §1

[8] = system: VDR homodimer (NR concentration 270 nM)
Summary of the method: as §1

Sequence	PBM binding z-score [1]	PBM binding z-score [2]	PBM binding z-score [3]	PBM binding z-score [4]	PBM binding z-score [5]	PBM binding z-score [6]	PBM binding z-score [7]	PBM binding z-score [8]
ATCGAAAGGTCGTGCGGTGAGTATACAGAAAGGC	2.65	4.48	4.28	1.56	4.78	2.51	-0.0433	1.31
TCAGACAGGTTAAGGTAACTCAGGTACGCAGTCG	1.33	1.22	1.08	1.43	1.57	3.11	2.5	0.557
GGAACGCGGGCAAGTTGATAGCAGAGTTTGATGG	-0.349	-0.36	-0.0011	0.0062	-0.242	-0.844	-0.922	-0.495
GCTGCTAGGTAAACTGATGGTCAGCTAAAGCTCG	-0.0474	-0.174	-0.241	-0.0334	-0.342	-0.142	-0.754	-0.973
CATATAGGGTCAGCTAGGCCAGAGTAGGGACGGC	3.33	4.41	4.49	1.48	4.2	3.37	1.12	1.02
AGCATGAGGTTATTAAGATCAGGGAATTGCGGTC	0.785	1.38	1.03	1.99	1.77	2.19	0.867	1.59
GCTTGTAGTTCAAGGTTAAGAAAGACTAAGCTAA	1.6	2.24	2.5	1.91	2.17	2.09	0.091	0.851
GCTATTAGTTGAATGGGCAACCGAATGATTCTCG	-0.506	-0.114	0.0984	0.405	-0.209	-0.559	-0.678	-0.095
CGAACTAGTTCATTGACAGGACAGTGAATAGTAA	0.576	1.79	1.11	3	0.234	0.837	-0.237	2.01
TCTTGTAGATCAAGCAGGTTCAGAAAGCCTGAGT	-0.055	-0.213	-0.414	0.872	0.0665	0.613	-0.659	2.13
ACAGAGAGGTGAGTGAAGGTAACTCAGCTGGACG	0.91	0.89	1.24	-0.227	0.647	2.59	0.294	-0.548
ATCGAAAGGTCGTGAGGTGAGTAAACAGAAAGGC	2.71	4.68	4.11	1.25	4.91	3.31	1.1	0.838
GCATATAGGTAATCCAAGGTGAAAGTCCGATTGT	0.964	0.387	0.453	0.551	0.399	4.57	1.35	0.0892
TCGCCTAGGTCATTGGGCCAGTATAGTACGCATC	2.87	3.95	3.88	2.13	2.69	2.68	0.959	1.57
CCTGCTAGGTCATGGTCAGCCAATCTACAGTATG	3.14	3.98	4.45	1.26	3.04	3.07	1.18	0.0846
CTACCAAGGTGAACTAGGTCGTTGATTACTATTC	1.98	1.45	1.42	0.925	1.49	2.82	1.68	0.82
TGAATGAGCTTAAAGATCAGGGAACGTGGCGTCG	-0.993	-0.123	-0.307	-1.41	0.0598	-0.475	-0.628	-0.391
CCAGACAGGGGAGAAGGTAACTCAGCCTCGATTA	-0.0846	-0.296	-0.226	0.218	-0.357	-0.218	-0.17	-0.316
CCGACTGGGGCGAAGGTTACCATACTCAGTACGA	0.751	0.697	0.405	-0.021	1.12	0.439	-0.242	-0.459

Sequence	PBM binding z-score [1]	PBM binding z-score [2]	PBM binding z-score [3]	PBM binding z-score [4]	PBM binding z-score [5]	PBM binding z-score [6]	PBM binding z-score [7]	PBM binding z-score [8]
ATACCAAGGTGATCGTGAGGTAGTTGATACTAAC	0.262	0.422	0.424	-0.401	0.329	1.5	0.542	0.0713
GCTGCTAGGTCAACTGACGGTCAGCTAAAGCTCG	4.31	6.76	5.94	1.64	3.33	3.21	0.993	-0.00537
ATATGTAGGGTAAGGGTCATTCAGGTTGGTTCGC	4.19	4.59	3.27	2.16	5.38	3.68	2.68	5.02
TAATATAGGTAAATGCTAGGTGAAAGTCCGATCT	0.28	0.642	0.601	0.344	0.568	1.4	0.419	0.275
AGAATGCGGTTACCAAAGATCAGGGAAACGCTTG	-0.737	0.095	0.185	-0.735	0.309	-0.323	-1.27	-1.02
CGTCCAAGGTCAGTGCTAGGTCAGTGAAAGCATT	4.72	6.51	6.07	2.72	4.15	3.98	2.41	2
GCTAGATGGTCAGTAAAAGGTCACACACCGGTCG	5.31	5.52	4.87	0.182	5.18	3.69	1.89	1.57
CCGACTGGGGCAAGGTTACTATAACGCACAGCCA	1.04	0.944	1.12	-0.108	0.985	0.939	0.2	0.00113
AGAAAGAGGGCACGCTGAGTTGATAGCAGAGTAG	1.64	2.5	3.08	1.36	1.83	1.5	-0.338	1.23
AATACATGGTCATCGTAGGCCAGAGTACGCACAG	0.899	0.696	1.26	-0.177	0.994	1.25	-0.339	0.322
TATACAGGGTCAAATGCCAGAGTACGAATGTCGA	3.11	5.88	4.98	3.42	6.54	3.6	0.982	3.62
ACTGACGGGTCAACGAGGTTATAGCACGCGTATA	3.27	4.88	4.97	1.69	5.11	3.63	0.781	3.7
TCTGCTAGGTCAACGATGGTCAACTAATCTGCTA	3.58	4.12	5.25	1.32	2.75	3.24	1.05	0.125
ATCTCTAGGTAAAGATAGTTCAGCGAATGCAAAT	1.42	0.793	0.971	-0.00603	0.377	0.867	-0.0177	0.508
TTACCAAGGTGAGCTGAGGTCGTTGAGCCAACTC	1.75	1.39	0.933	-0.158	1.48	4.77	2.04	1.96
TAGCCTAGGTGATGCGGGCCAGTATAGTGTCGGC	-0.307	-0.331	-0.372	-1.62	-0.304	-0.285	-0.885	-1.22
TCAGACAGGTGTAGGTAACTCAGGTACGCAGTCG	0.242	0.0352	0.143	1.07	0.607	0.923	0.621	0.47
CCGAGTAGGTTATGGGGAATTCAGGCAACGGTGA	0.783	0.446	0.494	0.287	0.487	0.724	0.701	0.246
AAACCAAGGTGATCGTGAGGTCGTTGATACTAAC	1.41	2.02	0.373	0.896	1.55	3.5	2.46	2.81

Sequence	PBM binding z-score [1]	PBM binding z-score [2]	PBM binding z-score [3]	PBM binding z-score [4]	PBM binding z-score [5]	PBM binding z-score [6]	PBM binding z-score [7]	PBM binding z-score [8]
TCTATTAGTTGAAGGGCAACTGACGAGTCCGTTT	1.26	0.617	0.548	1.49	0.829	0.242	-0.0338	1.4
AGTCAAAGTTCACTACGTAACGTAAGATTCAGCT	3.36	4.55	5.09	4	3.76	1.4	-0.394	3.71
TCTTCTAGATCAAGCAGGTTAAGAAAGCCTGAGT	0.111	0.248	-0.0717	0.841	0.526	0.295	-0.392	0.0619
GCTATTAGTTAAAAGGGCAACCGAATGATTCTCG	2.21	1.08	1.32	0.572	0.904	0.641	-0.221	0.339
CGTCCAAGGTCAAGGTCAGTAAAAGAGACTCGAA	4.79	6.66	7.87	3.57	6.53	4	3.52	3.34
CTACCAAGGTGAACAAGGTGGTTGATTACTATTC	0.848	0.716	0.76	0.305	0.617	1.7	0.798	-0.122
GGAACGAGGGCAAAGTTGACAGCATCTGTCGACG	1.58	2.77	2.16	2.56	2.76	1.67	-0.266	1.24
CCTTACGGGTCACGAGGTTATAGCGCGACGAGCG	3.63	5.98	5.29	1.62	6.87	3.59	1.07	1.9
TCTTGTAGATCAACGGGAGGTTAAGAAAGATCGA	0.654	1.49	0.307	0.748	1.06	1.11	-0.165	-0.124
CTCGAAAGGTCGGTTGAGTTGAGTATACGGATAA	1.34	2.4	2.35	1.33	1.81	3.4	0.44	1.37
TCGAGTAGGTTACCAATGGGGCCTTCAGCTTTCT	0.0421	0.0942	-0.234	0.173	0.293	-0.167	-0.919	-0.944
CGTCCAAGGTCAGCAGATCAGTGAAAGCGACGTG	3.69	4.89	5.8	2.42	3.8	3.42	2.11	0.793
GCGGCTAGGTCAGGTTGGTCAGCTAACGGGTACG	2.8	2.47	3.36	0.271	1.07	1.85	0.788	0.247
CAAACTAGGTCAAGGTTAAAGTCGGTTTGTGCCA	3.76	4.29	5.18	1.95	3.67	3.56	1.82	1.79
ATCTCTAGGTATGACTCAGTTCAGTGAAGAACGC	0.676	0.285	0.329	0.685	0.0899	0.451	0.83	1.5
GCTGCTAGGTCAACTGATGGTCTGCTAAAGCTCG	3.12	4.34	4.87	1.78	2.91	2.83	1.02	-0.264
CCTATTAGTAGACCATAAGGGCAACCGAAGCTCG	1.65	0.962	0.835	0.475	0.769	1.57	1.11	0.68
ATATATAGGTTACATCCGGGTCATTCAGGCTATG	3.34	4.2	2.64	1.57	3.51	4.03	2.74	3.65
